Sampled rows, rich in hits. Any-hit rate of the full collection: about 2%.
TAG inh = inhibitors of triacylglycerol accumulation, primary screen, cell-based, uHTS, fluorescence, H9c2 | H9c2 cells, Nile Red lipid (TAG) fluorescence; cells loaded with 200 µM oleic acid | inhibition, % at 12.5 µM | actives 0.66% (n = 230,000) | AID 651582, 2012;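 active means pattern-corrected inhibition of lipid staining of at least 50% with the nuclear-stain viability signal not falling by more than 50%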
Kir21 block = inhibitors of mouse Kir2.1 inward-rectifier potassium channel. HEK293-Kir2.1, FluxOR thallium flux fluorescence; hits give low values. B-score at 10 µM. actives 0.85% (n = 310,000);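 active means fluorescence ratio B-score at or below minus 3 SD of library scores, with starting-brightness B-score within 2 SD, cut at about -4.2 in these data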;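 further: channel flux triggered by added potassium and thallium sulfate stimulus; B-score of peak minus minimum fluorescence over baseline after thallium stimulus; more negative B-score means stronger Kir2.1 block with less thallium influx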
CHT PAM = CHT positive allosteric modulators, primary screen, cell-based, membrane potential dye, choline EC20; CHT-expressing cells; hits give high values; LV-AA mutant CHT in HEK293 cells; B-score at 10 µM; AID 488977, 2010; High affinity choline transporter 1 (Homo sapiens), Q9GZV3; actives 0.49% (n = 310,000);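 active means initial fluorescence not abnormally high and integrated response B-score, plate-corrected, over 3 SD above library mean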
Target sequence (Q9GZV3 whole entry, looked up): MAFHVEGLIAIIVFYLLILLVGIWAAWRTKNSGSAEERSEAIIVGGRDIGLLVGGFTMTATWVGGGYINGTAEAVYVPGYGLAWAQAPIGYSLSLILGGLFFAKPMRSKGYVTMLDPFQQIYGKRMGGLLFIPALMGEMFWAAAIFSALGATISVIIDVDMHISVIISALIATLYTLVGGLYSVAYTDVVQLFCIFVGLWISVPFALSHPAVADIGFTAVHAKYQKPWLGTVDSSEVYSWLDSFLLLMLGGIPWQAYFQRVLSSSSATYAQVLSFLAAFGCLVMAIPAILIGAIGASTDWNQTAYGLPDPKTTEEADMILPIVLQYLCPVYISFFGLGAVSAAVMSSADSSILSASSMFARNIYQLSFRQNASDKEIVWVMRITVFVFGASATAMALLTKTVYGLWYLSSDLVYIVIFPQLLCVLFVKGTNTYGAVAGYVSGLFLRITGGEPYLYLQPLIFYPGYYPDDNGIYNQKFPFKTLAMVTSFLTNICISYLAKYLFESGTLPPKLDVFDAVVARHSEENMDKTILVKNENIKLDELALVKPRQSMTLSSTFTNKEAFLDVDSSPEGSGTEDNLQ
CHT inh = inhibitors of human choline transporter CHT. AID 488975, 2010. actives 0.86% (n = 310,000). B-score at 10 µM. CHT-expressing cells, membrane potential dye, choline response; hits give low values;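 active means B-score over 3 SD under the library average, and starting fluorescence ratio not unusually high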;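 further: choline stimulus applied at its EC90 after an EC20 pre-addition; B-score computed on integrated fluorescence ratio after choline addition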
hERG inh = hERG channel inhibition, counter-screen for Kir2.1 inhibitor project, cell-based, thallium flux; shares compounds with Kir21 block; hERG-expressing cells; inhibition, % at 10 µM; actives 20% (n = 320);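 further: host cells are CHO cells stably expressing hERG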
KCNK9 inh = KCNK9 channel inhibition, selectivity assay for Kir2.1 inhibitor project, cell-based; shares compounds with Kir21 block; KCNK9-expressing cells, ion flux inhibition; inhibition, % at 10 µM; actives 5% (n = 320)
Kir2-1 patch inh = mouse Kir2.1 channel blockers, Kir2.1 inhibitor project, cell-based, secondary, automated electrophysiology. shares compounds with Kir21 block. Kir2.1 cells, automated patch-clamp current inhibition. inhibition, % at 25 µM. actives 71% (n = 320). AID 463252, 2010
A number is an active result; - = inactive; . = not tested or not shown. Unless noted, how the calls were made is not given here.

SMILES	TAG inh	Kir21 block	CHT PAM	CHT inh	hERG inh	KCNK9 inh	Kir2-1 patch inh
CC1=C(C)/C(=N\OS(=O)(=O)c2ccccc2)C=CC1=O	-	-11	-	-	.	.	.
COc1ccccc1C(=O)NCCC(=O)N1CC=C(c2ccccc2)CC1	-	-4.46	-	-	.	.	.
c1ccc(CNc2c3ccccc3nc3ccccc23)cc1	.	-8.3	-	-	70%	-	16%
C[C@@H]1CN([C@@H](C)CO)S(=O)(=O)c2ccc(Br)cc2O[C@H]1CN(C)C(=O)Cc1cccnc1	-	.	.	.	.	.	.
c1ccc(COc2ccccc2CNC2CCCC2)cc1	-	-	-	-	.	.	.
O=C(NC(=S)Nc1ccc(C(=O)N2CCOCC2)cc1)c1ccc([N+](=O)[O-])cc1	.	-	-	-	.	.	.
CCCCCCCn1c(=N)n(CC(=O)c2ccco2)c2ccccc21	-	-10	-	-	67%	-	6.9%
COc1ccc(CCN2CCCC(CN(C)Cc3cccc(OC)c3)C2)cc1 (stereo unspecified)	-	-9.5	-	-	-	-	37%
COc1ccc(CNC/C=C/c2ccccc2)cc1	-	-12	-	-	-	-	78%
CC(C)(C)OC(=O)NCCc1nnc(SCC(=O)c2ccc(Cl)cc2)o1	-	-	-	-	.	.	.
CNCCC1Sc2ccccc2Oc2ccccc21 (stereo unspecified)	-	-5.9	-	-	-	-	1.9%
Cc1cc(O)c(S(=O)(=O)c2ccccc2)c(C)c1NS(=O)(=O)c1ccccc1	.	-	-	-	.	.	.
O=C(NC(Nc1ncc(S(=O)(=O)c2ccc([N+](=O)[O-])cc2)s1)(C(F)(F)F)C(F)(F)F)c1ccc(Cl)cc1	-	-6.9	-	-	.	.	.
C/C(=N\NC(=S)NCCc1ccccc1)c1cccs1	-	-	-	-	.	.	.
OC(CNCc1ccccc1)c1ccccc1 (stereo unspecified)	-	-	-	-	.	.	.
Cc1ccc(S(=O)(=O)NNC(=O)Nc2ccc(Cl)cc2)cc1	.	-	-	-	.	.	.
O=C(Cc1ccc(F)cc1)Nc1cc(S(=O)(=O)N2CCOCC2)ccc1N1CCCCC1	-	.	.	.	.	.	.
COc1ccccc1NS(=O)(=O)c1ccc(O)c(C(=O)OCC(=O)N2CCc3ccccc32)c1	-	-	-	-	.	.	.
O=C1N[C@H](Cc2ccccc2)COC(=O)[C@@H](Cc2ccc(F)cc2)CC/C=C/C[C@H]1CC(=O)N(CCO)Cc1ccccc1	-	.	.	.	.	.	.
COc1ccccc1C(=O)O/N=C(/c1ccncc1)c1ccc([N+](=O)[O-])cc1	.	-	-	-	.	.	.
CCn1cc([N+](=O)[O-])c(C(=O)N2N=C(c3ccc4ccccc4c3)CC2c2ccccc2O)n1 (stereo unspecified)	71.1	-	-	-	.	.	.
O=C(NCCc1ccccc1)c1cc([N+](=O)[O-])ccc1N1CCOCC1	-	.	.	.	.	.	.
O=C(NCCCN1CCOCC1)c1ccc(CSc2ccc(Cl)cc2)cc1	-	-7.8	-	-	46%	-	21%
NC(=O)C1=C[C@H](c2ccc(Br)cc2)C[C@H](OCc2ccc(CO)cc2)O1	-	-7.1	-	-	-	-	23%
Oc1ccc(N=Nc2ccc3c(c2)OCCO3)c2cccnc12	91.1	-	-	-	.	.	.
SMILES	TAG inh	Kir21 block	CHT PAM	CHT inh	hERG inh	KCNK9 inh	Kir2-1 patch inh
CCOC(=O)C[C@H]1c2cc(F)ccc2S(=O)(=O)N1c1ccccc1	-	-5	-	-	.	.	.
Cc1[nH]n(-c2ccccc2)c(=O)c1S(=O)(=O)c1ccccc1	.	-15	-	-	-	-	66%
NC(=O)c1cccc(-c2ccnc3c2CC(C(=O)Nc2ccc(Cl)cc2)O3)c1 (stereo unspecified)	-	.	.	.	.	.	.
C[C@H](NC(=O)c1ccccc1F)C(=O)N1CCC2(CC1)NCCc1[nH]cnc12	.	-	-	-	.	.	.
CCn1cc(C(=O)NCCc2ccccc2)c(=O)c2cc(S(=O)(=O)N(C)C)ccc21	.	-	-	-	-	-	-
N=c1c2c(-c3ccccc3)c(-c3ccccc3)n(Cc3ccco3)c2ncn1CCCN1CCOCC1	-	-7.1	-	-	.	.	.
CCn1cc(C(c2ccccc2)C(C(C)=O)[N+](=O)[O-])c2ccccc21 (stereo unspecified)	-	-	-	-	.	.	.
COc1ccc(C)cc1N=Nc1ccc(O)c2ncccc12	.	-	.	.	.	.	.
CCN(Cc1ccccc1)S(=O)(=O)c1ccc2c(c1)NC(=O)CS2	.	-5.8	-	-	-	-	-
CCCCCN(C(=O)COC(=O)c1ccc(C)cc1)c1c(N)n(CCCC)c(=O)[nH]c1=O	-	.	.	.	.	.	.
CN(C)C(CNC(=O)CCc1nc2cc(Cl)ccc2n(Cc2ccccc2)c1=O)c1ccccc1 (stereo unspecified)	-	-6.4	-	-	71%	-	-
CN(CC(=O)Nc1ccccc1Cl)C(=O)COC(=O)c1ccc([N+](=O)[O-])s1	-	.	.	.	.	.	.
CC1=CC(C)(C)n2c(O)c(N=N)c3c(C)c(C)cc1c32	-	-	-	-	.	.	.
C#CCn1cc(/C=N/Nc2nc3ccccc3[nH]2)c2ccccc21	.	-6.4	-	-	.	.	.
Nc1ccccc1Nc1c(F)c(F)nc(F)c1Cl	.	-	-	-	.	.	.
CC(C)(C)OC(=O)NCCc1nnc(SCc2ccc(Cl)cc2Cl)o1	-	-8.9	-	-	-	-	48%
COc1ccccc1CNCc1ccc(OC)c2ccccc12	-	-8.1	-	-	-	-	42%
CCCCOc1ccc(OCCNC(=O)c2ccco2)cc1	.	-	-	-	.	.	.
O=C(COc1ccccc1CNCc1ccccc1)Nc1ccccc1	.	-10	-	-	49%	-	43%
Cc1cc(C)c(OCCCCN(C)Cc2ccccc2)c(C)c1	.	-7.8	-	-	-	-	36%
CC(C)N(Cc1ccccc1)S(=O)(=O)c1ccc(Cl)nc1	-	-6.9	-	-	-	-	33%
O=C(CSc1ncn[nH]1)NNC(=O)c1ccccc1	-	-	-	-	.	.	.
COc1ccc(CNCc2ccc(OC)c3ccccc23)cc1	.	-14	-	-	-	-	8.1%
COc1ccc(CCNC(=O)[C@H](CC(C)C)NC(=O)N2CCn3c2nc2ccccc23)cc1OC	.	-	-	-	.	.	.
COc1ccc(C(=O)N/C(=C\c2cccc3ccccc23)C(=O)N2CCN(C)CC2)cc1	-	.	.	.	.	.	.
c1csc(C2Nc3ccccc3-c3nc4ccccc4n32)c1 (stereo unspecified)	.	-4.48	-	-	.	.	.
Oc1ccccc1N=N/C(=N/Nc1ccccc1O)c1ccccc1	-	-	-	-	.	.	.

Screening results as filed in PubChem.
